# Measurements as given in PubChem BioAssay (EPA / NIEHS).
# Activity calls are given as the source filed them. How the source made its calls: active means hit-call score of the fitted dose curve at least 0.9, where 1 is the maximum; inactive means score below 0.9.
# Assay: STM_H9_CystineISnorm_perc: Stemina devTOX quickPredict H9 human embryonic stem cell (hESC)-based Assay for Cystine (CYSS) Metabolite Biomarker, Normalized (AID 2283713)
# Excerpt: STM_H9_secretome utilizes undifferentiated H9 cells to measure relative changes in two metabolites, ornithine (ORN) and cystine (CYSS) in the secretome, targeting a critical drop in the ORN/CYSS ratio as a biomarker for developmental toxicity.STM_H9_CystineISnorm_perc is one of 10 components calculated in the STM_H9_secretome assay. It measures the integrated area of the endogenous cystine normalized to the spiked-in isotopically labeled standard and to the median value of the 0.1% DMSO neutral control treatment using UPLC-HRMS technology.Data from the assay component STM_H9_CystineISnorm_perc was analyzed at the assay endpoint STM_H9_CystineISnorm_perc in the positive analysis fitting direction relative to DMSO as the negative control and baseline of activity. Using a type of binding reporter, gain or loss-of-signal activity can be used to understand relative metabolite change.
# H9 hESCs maintained in a pluripotent state were exposed to test compound for 72h with chemical replenishment with media replacement every 24h. Cell-conditioned media from the final 24-h treatment period was collected for analysis of the targeted biomarker, and cell viability of the corresponding cell layer was assessed. The chemical library was tested in blinded fashion. Each test plate included 1uM Methotrexate (MTX; Selleck Chemicals, Houston, Texas) as a positive reference, 5 nM MTX as a negative reference, 0.1% DMSO as the neutral (vehicle) control, and sample-level media blanks.H9 cell-conditioned media from the final 24-h treatment period was collected for analysis of the targeted biomarker and cell viability was measured from the corresponding cell layer. Cell viability was measured using the CellTiter-Fluor assay (Promega, Madison, Wisconsin) based on proteolytic cleavage of a substrate to fluorescent signal proportional to the number of living cells. The cell viability Relative Fluorescence Unit (RFU) was background corrected and normalized to mean RFU of the neutral control (0.1% DMSO). The collected H9-cell-conditioned media samples were processed for targeted biomarker analysis as described (Palmer et al., 2013). Briefly, spent media samples were deproteinized (40% acetonitrile) and processed for UPLC-HRMS. Data acquisition was performed using 4 separate UPLC-HRMS systems, consisting of an Agilent 1290 Infinity LC system (Agilent Technologies) interfaced with an Agilent high-resolution mass spectrometer (models G6520A, G6520B, G6530A, and G6224A). A Waters Acquity UPLC BEH Amide column (2.1mm x 50mm, 1.7lm particle size; Waters, Milford, Massachusetts) maintained at 40C was applied for separation of metabolites using a 6.5min solvent gradient with 0.1% formic acid in water and 0.1% formic acid in acetonitrile (1.0ml/min flow rate). Data were acquired using MassHunter Acquisition software (version B 04.00, Agilent Technologies). The extracted ion chromatogram (EIC) areas for ORN, CYSS, and their respective spike-in C13-standards were determined using the Agilent MassHunter Quantitative Analysis software, version B.05.00 or newer (Agilent Technologies), and data were normalized as described in Palmer et al. (2017).
SMILES,AC50,outcome
CCOc1nc(F)cc2nc(S(=O)(=O)Nc3c(Cl)cccc3Cl)nn12,0.0249 µM (active),–
N#CN=C1SCCN1Cc1ccc(Cl)nc1,–,inactive
CCNC(=O)NC(=O)C(C#N)=NOC,–,inactive
COc1cc(OC)nc(NC(=O)NS(=O)(=O)c2ncccc2OCC(F)(F)F)n1,–,inactive
COCc1cnc(C2=NC(C)(C(C)C)C(=O)N2)c(C(=O)O)c1 (stereo not given),–,inactive
O=C(Nc1ccccc1-c1ccc(Cl)cc1)c1cccnc1Cl,–,inactive
CCNP(=S)(OC)O/C(C)=C/C(=O)OC(C)C (stereo not given),75.5 µM (active),–
CCOc1nc(C(Cl)(Cl)Cl)ns1,–,inactive
CS(=O)(=O)c1ccc(C(=O)C2C(=O)CCCC2=O)c([N+](=O)[O-])c1,–,inactive
N#Cc1c[nH]cc1-c1cccc2c1OC(F)(F)O2,29.4 µM (active),–
CC(C)C1(C)N=C(c2ncccc2C(=O)O)NC1=O (stereo not given),–,inactive
Clc1cccc(C(Cl)(Cl)Cl)n1,–,inactive
CCOP(=S)(OCC)Oc1nc(Cl)n(C(C)C)n1,50.5 µM (active),–
CO/N=C(/C1=NOCCO1)c1ccccc1Oc1ncnc(Oc2ccccc2Cl)c1F,9.72 µM (active),–
Cc1cc(C)nc(Nc2ccccc2)n1,7.74 µM (active),–
CCN(CC)C(=O)C(C)Oc1cccc2ccccc12 (stereo not given),5.52 µM (active),–
CCC(C)n1c(=O)[nH]c(C)c(Br)c1=O (stereo not given),–,inactive
CC1(C)CON(Cc2ccccc2Cl)C1=O,72.5 µM (active),–
CCCCC(C#N)(Cn1cncn1)c1ccc(Cl)cc1 (stereo not given),–,inactive
CC1(C)CCC(=Cc2ccc(Cl)cc2)C1(O)Cn1cncn1 (stereo not given),28.9 µM (active),–
CC1(C)C(C=C(Cl)Cl)C1C(=O)OC(C#N)c1cccc(Oc2ccccc2)c1 (stereo not given),–,inactive
CNC(=O)Oc1cccc2ccccc12,2.87 µM (active),–
COc1ccc(-c2ccccc2)cc1NNC(=O)OC(C)C,30.5 µM (active),–
CCCCC(O)(Cn1cncn1)c1ccc(Cl)cc1Cl (stereo not given),78.9 µM (active),–
O=C1C2CC=CCC2C(=O)N1SC(Cl)(Cl)Cl (stereo not given),–,inactive
CC(C)Nc1nc(Cl)nc(NC(C)C)n1,5.93 µM (active),–
CCCN(CC)CC1COC2(CCC(C(C)(C)C)CC2)O1 (stereo not given),1.03 µM (active),–
CS(=O)(=O)c1cc(C(F)(F)F)ccc1C(=O)c1cnoc1C1CC1,–,inactive
CC(C)(C)C(=O)C(Oc1ccc(Cl)cc1)n1cncn1 (stereo not given),34.3 µM (active),–
Cn1c(-c2ccccc2)cc(-c2ccccc2)[n+]1C,10.9 µM (active),–
